Structures are written as SMILES. About 83,000 compounds went through this panel and 20% of them were active in at least one assay; those are over-represented in the sample as a whole.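 Testing used 96-well plates and a 48-hour single-concentration exposure. Example: -40 means 40% of the starting cells died.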 Unmarked numbers belong to inactive results. Calls of active or inactive are those of the source.

In this assay the test system is OVCAR-3 ovarian. The assay is described as follows: NCI-60 one-dose screen, 48 h (100 = growth as untreated, 0 = no growth, -100 = all killed). Particulars: 10 µM. Here is the method: Growth inhibition of the OVCAR-3 human tumor cell line is measured as a screen for anti-cancer activity. Cells are grown in 96 well plates and exposed to the test compound for 48 hours. Compounds are tested at a single concentration, which is 10^-5 M for most compounds. The reported endpoint is percent growth (GI% or GIPRCNT), where numbers from 0 - 100% represent growth inhibition, and numbers from -100% - 0 represent cell death. For example, a value of 40 represents 60% growth inhibition. A value of 0 means no net growth occurred over the course of the experiment. A value of -40 indicates 40% of cells at the beginning of the experiment died by the end of the experiment. A value of -100 means all cells are dead at the end of the experiment.
NCI-60 Human Tumor Cell Lines Screen was performed using the standard one-dose NCI protocol, which is described in more detail at https://dtp.cancer.gov/discovery_development/nci-60/default.htm.
Compounds with GIPRCNT values below 10 were considered active. Activity score was based on GIPRCNT using the following formula: […]
Score is 0 for GIPRCNT values of 100 or above, 50 for GIPRCNT values of 0, and 100 for GIPRCNT values of -100.
Take `CC(=O)Oc1ccccc1C(=O)NC([Se])=NC1CCCCC1`: the growth was -68.1% (active).
The result for `C#CCCCN(CCNc1ccnc2cc(Cl)ccc12)C(=O)CCC(=O)O[C@@H]1O[C@@H]2OC3(C)CC[C@H]4[C@H](C)CC[C@@H]([C@H]1C)[C@@]24OO3` reads 25.7%; that for `CC(C)N=C([Se])NC(=O)c1ccccc1`, -61% (active).
The result for `C[C@H]1[C@H](OC(=O)CCC(=O)N(CCCc2cn(-c3ccc([N+](=O)[O-])cc3)nn2)CCNc2ccnc3cc(Cl)ccc23)O[C@@H]2OC3(C)CC[C@H]4[C@H](C)CC[C@@H]1[C@@]24OO3` reads 40.8%; that for `COc1cc2cc(C(=O)N3C[C@@H](CCl)c4c3cc(OC(=O)N3CCN(C)[C@@H]5CSSC[C@@H]53)c3ccccc43)[nH]c2c(OC)c1OC`, -15.8% (active).
With `CC1=C(C=O)C2=C(C)C3(CC3)[C@@](C)(O)C(=O)C2=C1` the figure was -9.94% (active); with `CCOC(=O)C1=C(Nc2ccccc2)C(=O)OC12C(=O)Nc1ccccc12` (stereo not given), 104%.
Consider `CC(=O)Oc1ccccc1C(=O)[Se]C(=NC(C)C)NC(C)C`, for which the growth is -93.7% (active).
With `C=CC[Se]C(=O)c1ccc(C(=O)[Se]CC=C)s1` the figure was -92.9% (active); with `CC(C)C[C@H](NC(=O)CNC(=O)C[C@H]1O[C@@H]2OC3(C)CC[C@H]4[C@H](C)CC[C@@H]([C@H]1C)[C@@]24OO3)B(O)O`, -12.4% (active); with `COc1ccc(/C=C/C(=O)c2nc3ccccc3n2Cc2ccc(Br)cc2)cc1`, 60%.
The result for `O=C(NC([Se])=NC1CCCCC1)c1ccccc1` reads 48.4%; that for `Cc1c2oc3c(C)ccc(C(=O)N[C@@H]4C(=O)N[C@H](C(C)C)C(=O)N5CCC[C@H]5C(=O)N(C)CC(=O)N(C)[C@@H](C(C)C)C(=O)OC4C)c3nc-2c(C(=O)N[C@@H]2C(=O)N[C@H](C(C)C)C(=O)N3CC(=O)C[C@H]3C(=O)N(C)CC(=O)N(C)[C@@H](C(C)C)C(=O)OC2C)c(N)c1=O` (stereo not given in full), 6.77% (active).
With `COc1cc(OC)c(/C=C/C(=O)c2nc3ccccc3n2Cc2ccc(F)cc2)c(OC)c1` the figure was 98.4%; with `O=C(/C=C/c1ccco1)c1nc2ccccc2n1Cc1ccc(Br)cc1`, 22%; with `COc1ccc2cc([C@H](C)C(=O)[Se]CCC#N)ccc2c1`, -61% (active).
With `CC[C@]12C=CCN3CC[C@@]4(c5ccc(OC)cc5N(C)[C@H]4[C@@](O)(C(=O)OC)[C@@H]1OC(=O)CCC[P+](c1ccc(C)cc1)(c1ccc(C)cc1)c1ccc(C)cc1)[C@@H]32`, the growth was -61.9% (active).
`CC(=C\C(=O)Oc1ccc2c3c1OC1C(O)CCC4(O)C(C2)N(CC2CCC2)CCC314)/C=C1\CCCc2ccccc21` (stereo not given): the growth is 77.2%.
With `CN(C)CCc1cn(C2CCC2)c2cccc(O)c12` the figure was 93.6%; with `C[C@H]1[C@@H](Oc2ccc(-c3cn(-c4ccnc5cc(Cl)ccc45)nn3)cc2)O[C@@H]2OC3(C)CC[C@H]4[C@H](C)CC[C@@H]1[C@@]24OO3`, 32.7%; with `O=C(/C=C/c1ccccc1)c1nc2ccccc2n1Cc1ccc(Br)cc1`, -72.5% (active).
The result for `COC(=O)CCn1c(-c2ccc(-n3cc(-c4ccc(O[C@H]5O[C@@H]6OC7(C)CC[C@H]8[C@H](C)CC[C@@H]([C@H]5C)[C@@]68OO7)cc4)nn3)cc2)nc2ccccc21` reads 20.4%.
With `COc1cc(OC)c(S(=O)(=O)N(CCCl)CCCl)cc1C(=O)/C=C/c1cc(OC)c(OC)c(OC)c1` the figure was -3.7% (active); with `O=C(/C=C/c1ccc(Br)cc1)c1nc2ccccc2n1Cc1ccc(Br)cc1`, -46.9% (active); with `C=CC[Se]C(=O)c1cncc(C(=O)[Se]CC=C)c1`, -89.5% (active).
Take `CC12OOC(C)(OO1)C2CCC(=O)NCCNc1ccnc2cc(Cl)ccc12` (stereo not given): the growth is 97.3%.
`O=C(/C=C/c1ccccc1)c1nc2ccccc2n1Cc1ccc(F)cc1`: the growth was -47.5% (active).
With `C[C@H]1[C@H](OC(=O)CCC(=O)Nc2cnccn2)O[C@@H]2OC3(C)CC[C@H]4[C@H](C)CC[C@@H]1[C@@]24OO3` the figure was 34.6%; with `CC1=C(CCC=O)C2=C(C)C3(CC3)[C@@](C)(O)C(=O)C2=C1`, -77.6% (active).
The result for `CC[C@]12C=CCN3CC[C@@]4(c5ccc(OC)cc5N(C)[C@H]4[C@@](O)(C(=O)OC)[C@@H]1OC(=O)CCCC[P+](C1CCCCC1)(C1CCCCC1)C1CCCCC1)[C@@H]32` reads -60.3% (active).
Regarding `COC(=O)C[C@](O)(CCCC(C)C)C(=O)O[C@H]1C(OC)=C[C@@]23CCCN2CCc2cc4c(cc2[C@@H]13)OCO4`, the growth was -31% (active).
The result for `CC[C@@]12CC(C(=O)OC)=C3Nc4cc5c(cc4[C@@]34CCN(C[C@H]3O[C@H]31)[C@@H]24)[C@@H]1[C@H](O5)[C@@H](O)[C@@]2(CC)CC(C(=O)OC)=C3Nc4cc(OC)ccc4[C@@]34CCN1[C@@H]24` reads 7.91% (active).
For the compound `CC1=C(CCC=NNC(N)=O)C2=C(C)C3(CC3)[C@@](C)(O)C(=O)C2=C1`, the growth is -57.4% (active).
The result for `CC1=C(COCCOC(=O)c2ccc(S(=O)(=O)F)cc2)C2=C(C)C3(CC3)[C@@](C)(O)C(=O)C2=C1` reads 9.3% (active); that for `N#C[Se]CC(=O)Nc1cccc(C(F)(F)F)c1`, -13.7% (active).
As to `C#CC[Se]C(=O)c1ccc2n[se]nc2c1`, the growth was 46.2%.
The result for `CC12OOC(C)(OO1)C2CCC(=O)NCCCNc1ccnc2cc(Cl)ccc12` (stereo not given) reads -49.6% (active); that for `CCC[Se]C(=O)c1ccc(C(=O)[Se]CCC)s1`, -47.6% (active); that for `O=C(/C=C/c1ccco1)c1nc2ccccc2n1Cc1ccc(F)cc1`, 46.3%.
On to `Cc1ccc2[nH]c(=S)n(-c3ccc(F)cc3)c(=O)c2c1`, for which the growth is 114%.

Source of the values: PubChem BioAssay (NCI).
